# Measured values as given in PubChem BioAssay.
# Active and inactive are the calls of the source.
# Assays:
# [1] = system: XIP peptide (Xip251-270) binding; assay: small-molecule binders of XIP peptide, primary screen, biochemical, small-molecule microarray, fluorescence 635/667 nm, 0.1 µg/mL protein (AID 1182); conditions: fluorescent protein binding, 635 nm, higher = more signal, called active from +8 up or from −8 down
# [2] = system: XIP peptide (Xip251-270); assay: small-molecule binders of XIP peptide, primary screen, biochemical, small-molecule microarray, fluorescence 635/667 nm, 0.5 µg/mL protein (AID 1183); conditions: small-molecule microarray binding, fluorescence 635 nm; higher = more signal
# [3] = Plasmodium falciparum growth inhibition, primary screen, strain 3D7, DAPI fluorescence, 100 nL (AID 1184);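 note: parasites grown inside human red blood cells in medium with human serum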; conditions: P. falciparum 3D7 growth, 3 d, higher = more signal
# [4] = target: Homeobox protein Hox-A13 (Mus musculus) (UniProt Q62424); assay: inhibitors of HoxA13-DNA binding, primary screen, biochemical, fluorescence polarization, labeled oligonucleotide (AID 1185); conditions: 15 min, higher = more signal, called active from +8 up or from −8 down
# Chain of Homeobox protein Hox-A13 (Mus musculus) (Q62424 whole entry, looked up): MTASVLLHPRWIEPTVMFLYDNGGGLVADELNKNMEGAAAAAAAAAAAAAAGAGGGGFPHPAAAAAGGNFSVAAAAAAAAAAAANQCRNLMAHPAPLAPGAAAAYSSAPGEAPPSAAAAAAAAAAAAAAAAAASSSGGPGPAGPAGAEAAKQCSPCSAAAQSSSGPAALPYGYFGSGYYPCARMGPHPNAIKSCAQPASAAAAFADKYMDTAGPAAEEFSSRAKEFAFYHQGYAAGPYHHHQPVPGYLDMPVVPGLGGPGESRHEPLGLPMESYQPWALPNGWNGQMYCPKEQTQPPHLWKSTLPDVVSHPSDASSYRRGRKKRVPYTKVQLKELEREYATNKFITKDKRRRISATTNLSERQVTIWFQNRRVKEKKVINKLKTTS
Structure (SMILES),composite z-score [1],composite z-score [2],z-score [3],z-score [4]
COC(=O)[C@H](C)NC(=O)CCC1CC(OC(=O)NCc2ccc3c(c2)OCO3)CC2(CCCC(COC(=O)NCCCN3CCCC3=O)O2)O1 (stereo not given in full),0.045 (inactive),0.612,-1.84,-5.61 (inactive)
C[C@H]1CC[C@H]2C(=O)OC(COc3ccc(C(C)(C)C)cc3)CN2[C@@H]1c1ccc(Br)cc1 (stereo not given in full),0.0819 (inactive),0.3,1.52,-3.32 (inactive)
CC(=O)OC[C@H]1O[C@H](CC=NO[C@@H](C)c2cc(-c3c(C)cc(C)cc3C)no2)C=C[C@@H]1OC(C)=O,0.205 (inactive),-0.445,-0.863,-5.88 (inactive)
O=C(NN=C1C[C@@H](O)[C@@H](O)[C@@H]2[C@@H]3C(=O)N(c4ccc(F)cc4F)C(=O)[C@@H]3CC[C@H]12)OCc1ccccc1,0.081 (inactive),0.653,-0.131,-5.87 (inactive)
CN1CCc2nc(-c3ccccc3)c(-c3ccccc3)cc2C1,-0.368 (inactive),0.0309,0.309,-0.07 (inactive)
COC(=O)[C@H](C)NC(=O)CCC1CC(OC(=O)NCc2cccc3ccccc23)CC2(CCCC(COC(=O)NCCC(C)C)O2)O1 (stereo not given in full),-0.477 (inactive),0.468,-1.57,-5.31 (inactive)
CO[C@H]1COC(=O)CC=C[C@H](C)[C@H](OC)COC(=O)[C@@H](C)NC(=O)CC=C[C@@H]1C,0.533 (inactive),0.356,-0.205,-0.75 (inactive)
CCOC(=O)CCN1C(=O)[C@H]2[C@H]3[C@H](O)[C@H](O)CC(=NOCC=C(C)CCC=C(C)C)[C@H]3CC[C@H]2C1=O,-0.322 (inactive),-0.206,0.241,0.765 (inactive)
O=C1[C@H]2[C@H]3[C@H](O)[C@H](O)CC(=NO[C@@H]4O[C@H](CO)[C@@H](O)[C@H](O)[C@H]4O)[C@@H]3CC[C@H]2C(=O)N1C[C@@H]1CCCO1,0.357 (inactive),0.385,-1.49,-0.192 (inactive)
COC(=O)[C@@H]1CC[C@H](C)[C@@H](c2ccc(Br)cc2)N1C[C@@H](O)CN=[N+]=[N-],-0.193 (inactive),-0.03,-0.877,-3.81 (inactive)
O=C1[C@H]2CCn3c(=O)n(Cc4cc5c(cc4Cl)OCO5)c(=O)n3[C@H]2[C@H](O)[C@@H]2O[C@H]12,0.188 (inactive),0.639,0.0829,-0.543 (inactive)
Cc1cc2c(nc1C)CCCCN2CC(O)CN1CCCc2nc(-c3ccc(Br)cc3)ccc21 (stereo not given),-0.0362 (inactive),0.0985,0.528,-4.77 (inactive)
O=C1CCCC=C1C(O)C1CCCCC1 (stereo not given),-0.459 (inactive),-0.11,0.247,-0.0768 (inactive)
CCN1C(=O)[C@H]2[C@H]3[C@H](O)[C@H](O)CC(=NOCC=C(C)CCC=C(C)C)[C@@H]3CC[C@H]2C1=O,-0.544 (inactive),0.615,-0.298,-3.73 (inactive)
CCOC(=O)[C@H](Cc1ccccc1)NC(=O)CCC1CC(OC(=O)NCc2ccc3c(c2)OCO3)CC2(CCCC(COC(=O)NCCCN3CCCC3=O)O2)O1 (stereo not given in full),0.112 (inactive),0.577,-1.87,-3.13 (inactive)
CCOC(=O)[C@H](Cc1ccccc1)NC(=O)CCC1CC(OC(=O)NCCc2ccc(F)cc2)CC2(CCCC(COC(=O)NCCOc3ccccc3)O2)O1 (stereo not given in full),-0.337 (inactive),0.401,-1.7,-2.88 (inactive)
CC(C)=NO[C@@H](C)c1cn([C@H](CO)Cc2ccccc2)nn1,-0.407 (inactive),0.241,0.412,1.06 (inactive)
CON=C(C)CCN1CCc2nc(-c3ccccc3)c(-c3ccccc3)cc2C1,0.257 (inactive),0.41,-1.38,-2.53 (inactive)
O=C(NCCC[N+]1=CC=NC1c1ccccc1)N1CCCc2nc(-c3ccc(Br)cc3)ccc21 (stereo not given),0.638 (inactive),0.0388,-0.449,-7.21 (inactive)
CC(C)=CCCC(C)=CCON=C1C[C@@H](O)[C@@H](O)[C@@H]2[C@@H]3C(=O)N(c4cccc(Oc5ccccc5)c4)C(=O)[C@@H]3CC[C@H]12,0.827 (inactive),-0.256,0.395,-0.963 (inactive)

Structure (SMILES),composite z-score [1],composite z-score [2],z-score [3],z-score [4]
O=C1C[C@@H](O)[C@@H](O)[C@@H]2[C@@H]3C(=O)N(C4CCCCC4)C(=O)[C@@H]3CC[C@@H]12,-0.08 (inactive),0.148,0.922,0.136 (inactive)
CC(CCN1CCCCc2nc(C)c(C)cc21)=NO[C@@H](C)c1cc(-c2c(C)cc(C)cc2C)no1,0.107 (inactive),0.0399,-0.143,-2.25 (inactive)
CC(C)CON=C1[C@H]2CCn3c(=O)n(C)c(=O)n3[C@H]2[C@H](O)[C@@H]2O[C@H]12,-0.12 (inactive),0.245,1.43,0.322 (inactive)
O=C1C2=CC[C@H]3C(=O)N(c4ccc(F)cc4F)C(=O)[C@H]3[C@H]2[C@H](O)[C@@H]2O[C@H]12,-0.196 (inactive),0.167,0.569,-0.318 (inactive)
CC(C)=CCCC(C)=CCON=C1C[C@@H](O)[C@@H](O)[C@@H]2[C@@H]3C(=O)N(Cc4ccc5c(c4)OCO5)C(=O)[C@@H]3CC[C@H]12,0.165 (inactive),0.17,-0.348,-4.72 (inactive)
CC(=O)OC[C@H]1O[C@@H](ON=C2[C@H]3CCn4c(=O)n(-c5ccccc5)c(=O)n4[C@H]3[C@H](O)[C@@H]3O[C@H]23)[C@H](OC(C)=O)[C@@H](OC(C)=O)[C@@H]1OC(C)=O,-0.455 (inactive),0.292,-0.541,-4.07 (inactive)
COC(=O)[C@@H]1CC[C@H](C)[C@@H](c2ccc(Br)cc2)N1C(=O)C(F)(F)F,0.0945 (inactive),-0.635,-0.541,-0.733 (inactive)
O=C1C=C[C@@H](O)[C@@H]2[C@@H]3C(=O)N(c4cccc(Oc5ccccc5)c4)C(=O)[C@@H]3CC[C@@H]12,-0.0205 (inactive),0.528,-1.46,-0.827 (inactive)
O=C(NN=C1C[C@@H](O)[C@@H](O)[C@@H]2[C@@H]3C(=O)N(Cc4ccccc4)C(=O)[C@@H]3CC[C@H]12)OCc1ccccc1,-0.578 (inactive),-0.0586,0.892,-0.2 (inactive)
C=CC[C@@H]1C=CC(ON=C(C)C)[C@@H](CO)O1 (stereo not given in full),-0.649 (inactive),-0.0372,0.367,2.62 (inactive)
CCOC(=O)NN=C1C[C@@H](O)[C@@H](O)[C@@H]2[C@@H]3C(=O)N(C[C@@H]4CCCO4)C(=O)[C@@H]3CC[C@H]12,0.0272 (inactive),0.0356,0.379,0.0129 (inactive)
CO[C@H]1COC(=O)[C@H](C)COC(=O)[C@H](C)NC(=O)CC=C[C@H]1C,0.126 (inactive),0.506,0.0087,-0.299 (inactive)
COC(=O)[C@@H]1CC[C@H](C)[C@@H](c2ccc(C)cc2)N1C(=O)c1ccc(C=NOC[C@@H](O)[C@H]2O[C@@H]3OC(C)(C)O[C@@H]3[C@H]2O)cc1,0.102 (inactive),0.228,-0.209,-6.03 (inactive)
CC(C)CON=C1C[C@@H](O)[C@@H](O)[C@@H]2[C@@H]3C(=O)N(C(C)(C)C)C(=O)[C@@H]3CC[C@@H]12,0.0494 (inactive),-0.295,-1.62,-0.298 (inactive)
C=CCOCC1CN2[C@@H](CC[C@@H](C)[C@@H]2c2ccc(Br)cc2)C(=O)O1 (stereo not given in full),0.0364 (inactive),-0.104,1.72,-0.43 (inactive)
CCO[C@H](c1cc(OC)cc([N+](=O)[O-])c1OC)[C@H](C)[C@@H](OC)[C@H](C)C=CCC(=O)OC,0.72 (inactive),0.0025,-0.119,-0.256 (inactive)
CO[C@H]1COC(=O)CCC[C@H](C)[C@H](OC)COC(=O)CC=C[C@@H]1C,0.239 (inactive),0.0648,-0.116,-0.695 (inactive)
COC(=O)CC=C[C@@H](C)[C@@H](C=NOC[C@@H](C)[C@H](OCc1ccccc1)C(C)C)OC,0.0918 (inactive),-0.0012,-0.469,-3.36 (inactive)
CCN1C(=O)[C@H]2[C@H]3[C@H](O)[C@H](O)CC(=NO[C@@H](C)c4cc(-c5c(C)cc(C)cc5C)no4)[C@@H]3CC[C@H]2C1=O,0.359 (inactive),0.811,0.563,-6.73 (inactive)
CCc1cc2c(nc1CC)CCN(CCC(C)=NO[C@@H]1O[C@H](COC(C)=O)[C@@H](OC(C)=O)[C@H](OC(C)=O)[C@H]1OC(C)=O)C2,2.93 (inactive),0.719,-1.62,-4.79 (inactive)
